Screening data: PubChem, several laboratories
Sampled rows, rich in hits. Any-hit rate of the full collection: about 4.7%.
TIM10 inh = TIM10 yeast growth inhibition; inhibition, % at 10 µM; S. cerevisiae TIM10 strain growth, BacTiter-Glo luminescence, 24 h; 330,000 compounds, 1.4% hits;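 active = inhibition of 40% or more at the single tested concentration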;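 also: wild-type TIM10 isogenic control strain grown at permissive 25 °C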
tim10-1 inh = growth inhibitors of tim10-1 mutant yeast; S. cerevisiae tim10-1 ts strain growth, BacTiter-Glo, 24 h; inhibition, % at 20 µM; 330,000 compounds, 2.2% hits; AID 463190;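 active = inhibition of at least 40%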;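 also: mutant grown at 25 °C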
ATG4B inh = ATG4B (human) cysteine protease inhibition. Q9Y4P1. ATG4B cleavage of LC3-PLA2, NBD-HPC fluorescence, 1 h. inhibition, % at 8.33 µM. 340,000 compounds, 0.51% hits. AID 504462; in the data active = inhibition above about 40%
Target sequence (Q9Y4P1 whole entry, looked up): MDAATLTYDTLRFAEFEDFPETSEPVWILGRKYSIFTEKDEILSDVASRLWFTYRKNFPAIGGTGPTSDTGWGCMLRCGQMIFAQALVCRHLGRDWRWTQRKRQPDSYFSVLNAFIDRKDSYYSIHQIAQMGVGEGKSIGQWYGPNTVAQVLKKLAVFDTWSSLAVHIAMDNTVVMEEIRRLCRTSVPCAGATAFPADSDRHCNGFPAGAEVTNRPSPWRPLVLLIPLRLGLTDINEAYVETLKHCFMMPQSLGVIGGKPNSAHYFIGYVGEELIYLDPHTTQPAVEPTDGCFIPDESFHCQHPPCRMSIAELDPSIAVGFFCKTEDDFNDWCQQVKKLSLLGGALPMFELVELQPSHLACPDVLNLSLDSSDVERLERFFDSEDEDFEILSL
tim23-1 inh = growth inhibitors of tim23-1 mutant yeast; inhibition, % at 20 µM; S. cerevisiae tim23-1 growth, BacTiter-Glo luminescence, 24 h; AID 463212; 330,000 compounds, 1.3% hits;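 active = growth inhibition of the mutant yeast at or above 50%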;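 also: temperature-sensitive mutant grown at 25 °C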
PfHsp90 yeast 2 = inhibits growth of yeast expressing Plasmodium falciparum Hsp90; S. cerevisiae expressing PfHsp90, BacTiter-Glo ATP, 48 h; yeast lacking PDR1 and PDR3 efflux regulators; inhibition, % at 9.4 µM; 310,000 compounds, 0.32% hits;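 active = every replicate shows inhibition above about 80%, whatever the replicate mean, limit read from the data; inconclusive = mean inhibition reaches the set limit but some replicate falls short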
SKKanGAS inh = SKKanGAS growth inhibition. 300,000 compounds, 1.3% hits. AID 1662. inhibition, % at 7.5 µM. S. pyogenes SKKanGAS, kanamycin growth, BacTiter-Glo, 6 h;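 active = mean replicate score, as percent of positive control median, at least 50; inconclusive = mean below 50 but one replicate at or above 50; inactive = mean and every replicate below 50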;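 also: strain carries kanamycin resistance gene driven by streptokinase promoter and grows in 40 µg/ml kanamycin; loss of luminescence reflects streptokinase promoter inhibition or plain growth inhibition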
tim10-1 conf = confirmation of tim10-1 mutant yeast growth inhibitors; shares compounds with tim10-1 inh; S. cerevisiae tim10-1 ts strain growth, BacTiter-Glo, 24 h; inhibition, % at 20 µM; 7,400 compounds, 56% hits; AID 463213;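 active = inhibition of yeast growth at or above a set limit in either of two repeat tests at 20 µM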;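 also: tim10-1 mutant grown at permissive 25 °C to find synthetic lethal compounds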
TIM10 conf = confirmation of TIM10 yeast growth inhibitors; shares compounds with TIM10 inh; S. cerevisiae tim10 strain growth, BacTiter-Glo luminescence, 24 h; AID 463215; inhibition, % at 10 µM; 4,600 compounds, 63% hits;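 active = inhibition of yeast growth at or above a set limit in either of two replicates at 10 µM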; also: this counterscreen used the strain with wild-type TIM10
Numbers stand for hits; - = inactive; ? = inconclusive; . = no result given.

SMILES | TIM10 inh | tim10-1 inh | ATG4B inh | tim23-1 inh | PfHsp90 yeast 2 | SKKanGAS inh | tim10-1 conf | TIM10 conf
COc1ccc(-c2cn[nH]c2-c2ccc(OCc3ccc([N+](=O)[O-])cc3)cc2O)cc1 | 42 | 47 | - | - | - | - | - | -
CC1S/C(=N/N=C2CCC(C(C)(C)C)CC2)NC1=O (stereo not given) | - | - | - | - | - | - | . | .
CCOc1ccc(N=C2SC(C(=O)Nc3ccccc3C#N)C(N)=C2C(=O)Nc2ccc(Cl)cc2)cc1 (stereo not given) | - | - | - | - | - | - | . | .
Cc1cc(=S)nc(-c2ccccn2)[nH]1 | - | - | - | - | - | - | . | .
COc1ccc(-c2nncnn2)cc1 | 89 | 84 | - | - | . | - | 79 | -
CCCCCC(=O)NC(=S)Nc1cccc(C(C)=O)c1 | 43 | - | - | - | - | - | - | -
O=C(Nc1ccc(OCC(F)(F)C(F)F)c(C(F)(F)F)c1)c1ccc(Cl)cc1 | 58.3 | 52.8 | - | - | - | 91.5 | 35.1 | -
C=CCc1c(C)c(C#N)c2nc3ccccc3n2c1NCCN(C)C | 80.1 | 49.2 | - | - | 108.8 | - | 60.0 | 84.8
O=C(CCCN1C(=O)/C(=C/c2ccccc2Cl)SC1=S)NCCCN1CCOCC1 | 44 | 44 | - | - | - | - | 41 | 46
Cc1nc(Nc2ccc(S(N)(=O)=O)cc2)sc1C(=O)Nc1ccccc1 | - | - | - | - | - | - | . | .
COc1ccc(OCC(=O)Nc2ccccc2-c2ccccc2)cc1 | - | - | - | - | - | - | . | .
Cc1cc(N)n(-c2nc3ccccc3s2)n1 | - | - | - | - | - | - | . | .
CCOC(=O)c1ccc(N2C(=O)CC(SCC(=O)Nc3ccc(S(N)(=O)=O)cc3)C2=O)cc1 (stereo not given) | 41 | 51 | - | - | - | - | 45 | 47
O=c1/c(=C/c2ccccn2)sc2nc3ccccc3n12 | - | - | - | - | - | - | . | .
S=C(NCc1ccccn1)Nc1cccc(Cl)c1 | - | - | - | - | - | - | . | .
COc1ccc(CN=C(N)N=C(N)N)cc1Cl | - | - | - | - | - | - | . | .
CC(=O)Nc1ccc(C(=O)OCc2ccccc2Cl)cc1 | 42.5 | 53.9 | - | - | - | - | - | 34.4
COc1ccc(C(=O)NCCC2=CCCCC2)cc1OC | - | - | - | - | - | - | . | .
O=C(/C=C/c1cccc(Cl)c1)c1nc2ccccc2[nH]1 | 58 | 50 | - | - | - | - | 41 | 63
Cc1ccc2cccc(NC(=S)NC(=O)c3ccccc3)c2n1 | 42 | 43 | - | - | . | - | 31 | 43
CCC(c1nnnn1CCc1ccccc1)N1CCN(c2ccc(OC)cc2)CC1 (stereo not given) | 43 | 41 | - | - | - | - | - | -
CCC(=O)Nc1nc2ccc([N+](=O)[O-])cc2s1 | - | - | - | - | - | - | . | .
Nc1cc(-c2ccc(Br)cc2)nn1Cc1ccccc1 | . | . | - | . | - | - | . | .
CCN(c1ccccc1)S(=O)(=O)c1ccc(C(=O)N(CCCN(C)C)c2nc3cc4c(cc3s2)OCO4)cc1 | 52.5 | 63.8 | - | - | - | - | 59.9 | 46.1
CCc1ccc2oc(-c3cccc(N)c3)nc2c1 | - | - | - | - | - | - | . | .
SMILES | TIM10 inh | tim10-1 inh | ATG4B inh | tim23-1 inh | PfHsp90 yeast 2 | SKKanGAS inh | tim10-1 conf | TIM10 conf
CC1(C)CC2CC(C)(CN2C(=S)NC(=O)c2ccccc2Cl)C1 (stereo not given) | 42 | 41 | - | - | - | - | 32 | -
COc1ccc(OC)c(Nc2nc(NCCC(C)C)nc(N)c2[N+](=O)[O-])c1 | - | - | - | - | - | - | . | .
Cc1ccccc1C(=O)Nc1ccc(C(=O)NNC(=O)CCCOc2ccc(Cl)cc2Cl)cc1 | - | - | - | - | . | - | . | .
CCc1c(C)nc2cc(-c3ccc(OC)c(OC)c3)nn2c1N1CCCC1 | 42 | 41 | - | - | - | - | - | -
c1csc(C2Nc3cccc4cccc(c34)N2)c1 | 48 | 53 | - | - | - | - | 52 | -
C/C(=N\OC(=O)c1ccc(Cl)cc1)c1sc(-c2ccccc2)nc1C | - | - | - | - | - | - | . | .
CN1CCN(c2ccccc2NC(=S)NC(=O)c2cc3ccccc3o2)CC1 | 98 | 40 | - | - | - | - | - | -
COc1cc(CNCCN2CCOCC2)ccc1OCc1cccc(Cl)c1 | - | - | - | - | - | - | . | .
Cc1ccc(C)c(-c2nnc(NC(=O)C3=COCCO3)o2)c1 | - | - | - | - | - | - | . | .
O=C1OC(c2ccccc2)=N/C1=C/c1cccc(OC(=O)c2cccs2)c1 | 51 | 48 | - | - | - | - | - | -
O=[N+]([O-])c1ccc(O)c(/C=N/n2cnc3ccccc32)c1 | 40.8 | - | - | - | - | - | . | 65.8
O=C(O)/C=C\c1ccccc1Oc1cccc(Cl)c1 | - | - | - | - | - | - | . | .
O=c1[nH]c(NCCO)nc2c1C1(CCCCC1)Cc1ccccc1-2 | - | - | - | - | - | . | . | .
Cc1ccccc1C(=O)NC1CC2CCCC(C1)N2C(=O)Nc1ccccc1 (stereo not given) | - | - | - | - | - | - | . | .
Cc1ccc(N2CC(C(=O)N3CCC(C(=O)Nc4nnc(C(C)C)s4)CC3)CC2=O)cc1 (stereo not given) | - | - | - | - | - | - | . | .
O=C(NCc1ccccc1)N1CCCC1 | - | - | - | - | - | - | . | .
O=C(c1ccccc1Nc1ccc(SC(F)F)cc1)N1CCCCCC1 | 51 | 44 | - | - | - | - | 34 | 33
O=C(CSCc1ccc(Br)cc1)N=Nc1c(O)[nH]c2ccccc12 | 43.0 | 44.9 | - | - | - | - | 40.1 | 33.5
O=C(CC(=O)c1ccccc1O)c1cccc(F)c1 | - | - | - | - | - | - | . | .
O=C(/C=C/c1cccc(OCc2ccccc2)c1)c1cccnc1 | 64.9 | 57.2 | - | - | - | - | 50.3 | 51.6
O=c1ccc2cc(S(=O)(=O)N3CCN(c4cc(Cl)ccc4Cl)CC3)ccc2o1 | 42 | 42 | - | - | . | - | - | 39
Cc1ccc(N2CC(C(=O)NC3CC3)CC2=O)cc1Cl (stereo not given) | - | - | - | - | - | - | . | .
CCc1ccc(S(=O)(=O)/N=C2\C=CC(=O)c3ccccc32)cc1 | - | - | . | - | . | . | . | .
CC(C)c1nc2oc3c(NCC4CCCO4)ncnc3c2c2c1CCC2 (stereo not given) | 45.5 | 45.5 | - | - | . | - | - | -
FC(F)Sc1ccc(NC(=S)NC2CCCC2)cc1 | 59 | 53 | - | - | - | - | 41 | -
Cc1ccc(NC(=S)NCc2ccc3[nH]c4c(c3c2)CCCC4)cc1 | 46 | 47 | - | - | - | - | 29 | -
COc1cc(C2=NOC(C(=O)N3CCCCCC3)C2)cc(OC)c1OC (stereo not given) | - | - | - | - | - | - | . | .
S=c1[nH]nc(-c2ccccc2)n1/N=C/C=C/c1ccco1 | - | - | - | - | - | - | . | .
